Source: PubChem BioAssay
Shown are actives, neighbours in structure and some others; about 10% of the full set was active somewhere.
PNC inhibitor: blocks assembly of the perinucleolar compartment | PC3M PTB-GFP, PNC prevalence imaging, 16 h; stronger effect = lower value | activity change (PNC), negative = inhibition, % at 10 µM | hit rate 3.1% among 140,000;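 active means readout at or below -70, meaning at least 70% loss of cells showing the perinucleolar compartment, a nuclear body marking cancer cells; inconclusive means readout between -30 and a set limit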;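 further: plate controls were DMSO wells for no effect and camptothecin positive control wells for full effect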
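Read-out is percentage of cells bearing a perinucleolar compartment, from automated 20x imaging of fixed, Hoechst-stained PC3M PTB-GFP cells. Cells were seeded 4 h, then exposed 16 h to compound (23 nl of library stock) in duplicate plates.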
HPGD block: HPGD (human) dehydrogenase inhibition | P15428 | purified HPGD, NADH fluorescence kinetic, PGE2 substrate | Potency, µM, inactives show top-dose activity change, negative = inhibition, hits mostly inhibitors | hit rate 4.3% among 150,000 | AID 894; further: potency means the concentration at half of the fitted maximal effect
Target sequence (P15428 whole entry, looked up): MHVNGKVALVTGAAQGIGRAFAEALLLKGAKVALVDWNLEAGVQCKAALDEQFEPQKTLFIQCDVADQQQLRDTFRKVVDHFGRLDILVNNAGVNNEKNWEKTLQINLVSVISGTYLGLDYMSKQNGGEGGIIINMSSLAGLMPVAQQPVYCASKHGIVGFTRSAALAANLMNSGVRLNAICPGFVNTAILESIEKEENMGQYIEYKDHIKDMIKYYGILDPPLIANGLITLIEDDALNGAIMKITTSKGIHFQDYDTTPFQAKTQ
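20 nM HPGD preincubated 15 min at room temperature with compound in 50 mM Tris-HCl pH 8, 0.01% Tween 20. Started with 1 mM NAD+ and 30 uM prostaglandin E2; NADH fluorescence (360/450 nm) read 5 times over 30-s intervals, last minus first.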
Luc counter: Kinase-Glo luciferase inhibition (counter-screen). Potency, µM (highest dose often 38.3 µM), without a hit: at the top dose activity change, negative = inhibition, most hits filed as inhibitors. Kinase-Glo luciferase, ATP luminescence, 8 min. hit rate 0.28% among 200,000. Q27757; active means well fitted inhibition curve with a large enough effect; inconclusive means small, poorly fitted or top-dose-only effect; further: potency means the concentration at half of the fitted maximal effect; nearly all actives have a fitted effect of over 60% in size
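Substrate mix (final 50 mM imidazole pH 7.2, 50 mM KCl, 7 mM MgCl2, 10 uM ATP, 0.01% Tween 20, 0.05% BSA) plus pin-tool compound, then Kinase-Glo detection mix; 8 min ambient, luminescence read.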
ALDH1A1 inh: blocks purified human ALDH1A1 activity | AID 1030 | Purified ALDH1A1, NADH fluorescence, propionaldehyde substrate | hit rate 7.3% among 220,000 | P00352 | Potency, µM (series often up to 75.3 µM), for inactives: at the highest dose activity, negative = inhibition, usual class: inhibitors;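 further: potency means the concentration at half of the fitted maximal effect; plate controls were no enzyme wells and a reference inhibitor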
Lamin A splicing: LMNA splicing modulation; AID 1487; hit rate 0.01% among 200,000; HeLa LMNA splicing GFP/RFP minigene ratio, 48 h; Potency, µM (doses to about 46.1 µM), inactives show at the highest dose ratio change, negative = inhibition, usual class: inhibitors; active means well fitted inhibition curve with a large enough effect in the signal ratio, with a control signal flat, not every such curve was filed as active; inconclusive means small, poorly fitted or top-dose-only effect, or effect the other way, or a change in a side signal; the % refers to the signal ratio; further: potency means the concentration at half of the fitted maximal effect
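S3 HeLa stable clones carrying a lamin A-EGFP splicing minigene plus DsRed2 were seeded at 600 cells/well in Opti-MEM with 2% FBS, pin-dosed and incubated 48 h at 37°C. Acumen cytometry (488 nm) gave the GFP/RFP total-intensity ratio.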
Starred values were filed as active, the others as inactive; u = inconclusive; x = no result shown; [ ] = remark or other dose. Unless noted, the call rests on the fitted dose curve; in most records, active means well fitted inhibition curve with a large enough effect (not every such curve was filed as active); inconclusive means small, poorly fitted or top-dose-only effect, or another doubt; inactive means no such curve, though single readings can be large or run the other way. Unless noted, on the % scale 0 is the no-effect control and ±100 the full control effect.

SMILES	PNC inhibitor	HPGD block	Luc counter	ALDH1A1 inh	Lamin A splicing
CCCCOc1ccc(-c2cn3ccccc3n2)cc1[N+](=O)[O-]	u	-11%	u	10µM*	u
COc1cccc(S(=O)(=O)NCc2ccc(C(=O)NCC3CCCO3)cc2)c1 (stereo not drawn)	-16	16µM*	1%	14µM*	-1%
O=C(c1cc2ccccc2o1)c1cccs1	-7	-27%	-3%	-9%	2%
COc1cc(CN2CCN(C(=O)CC(C)C)CC2)cc(OC)c1OC	u	-4%	0%	1%	12%
COc1cc(/C=N/NC(=S)Nc2cccc(S(=O)(=O)N(C)C)c2)cc(OC)c1O	u	-26%	-3%	22µM*	u
C[C@@H]1[C@H](C)CC[C@@]2(C(=O)O[C@H]3O[C@@H](CO[C@H]4O[C@@H](CO)[C@@H](O[C@H]5O[C@@H](C)[C@@H](O)[C@@H](O)[C@@H]5O)[C@@H](O)[C@@H]4O)[C@@H](O)[C@@H](O)[C@@H]3O)CC[C@]3(C)C(=CC[C@H]4[C@@]5(C)C[C@@H](O)[C@@H](O)[C@](C)(CO)[C@@H]5CC[C@@]43C)[C@@H]12	x	-3%	0%[17.1 µM]	6%[20.9 µM]	u
O=S(=O)(NCC1CCN(S(=O)(=O)c2ccccc2)CC1)c1ccccc1	17	-2%	7%	1.6µM*	-6%
O=C(OCc1nnc(-c2ccccc2)o1)c1cc([N+](=O)[O-])ccc1Cl	x	x	0%	-6%	u
Oc1cccc(NC(=S)Nc2cccnc2)c1	-88*	-10%	5%	-7%	7%
CC(=O)O[C@](C)(CCC=C(C)C)C1CC=C(C)CC1 (stereo partly drawn)	x	-6%	-1%	0%	u
CN(C)c1nc(OCCNC(=O)Nc2ccccc2)nc(N2CCOCC2)n1	1	-4%	2%	2%	-14%
Cc1nn(-c2ccccc2)c(C)c1C(=O)Oc1ccccc1	x	x	x	-5%	x
CCCCc1nn2c(=O)cc(COC(=O)c3ccccc3NC(=O)c3ccccc3OC)nc2s1	x	x	x	x	-5%[46 µM]
O=C(Nc1ccccc1)N1CCC2(CC1)CCN(C(=O)c1csnn1)CC2	x	-8%	-1%	-3%	x
Cc1ccc(C)c(Cn2c(SCC(=O)NCc3ccccc3)nc3ccccc32)c1	x	x	x	x	-14%[46 µM]
Cc1ccc(Cn2nc(C)c(NC(=O)CCCn3nc([N+](=O)[O-])c(Cl)c3C)c2C)cc1	86	-3%	2%	u	-5%
Cc1ccc(CNC(=O)c2c(-c3ccccc3F)noc2C)o1	x	x	x	x	10%[46 µM]
CC(C)c1onc(C(=O)Nc2cccc(O)c2)c1[N+](=O)[O-]	x	x	-2%	2%	x
O=C(CCSc1ccc(Cl)cc1)NN=C1CCCCCC1	x	x	16%	11µM*	x
Cc1cc(/C=N/NC(=O)C(=O)NCc2ccccn2)c(C)n1-c1ccccc1	22	2%	-14%	11µM*	-1%
CCOCC(=O)N1CCN(c2ccc([N+](=O)[O-])cc2)CC1	u	x	x	22µM*	-10%
COc1ccccc1C(=O)Nc1ccc2nc(SCCOc3ccccc3C)sc2c1	x	x	x	x	22%[46 µM]
CCOC(=O)C1CCN(S(=O)(=O)c2ccc(OC)c(Cl)c2Cl)CC1	-1	-20%	2%	6.3µM*	1%
CC(C)C[C@@H](CC(=O)N[C@@H](CCC(=O)O)CC(=O)O)NC(=O)[C@@H]1CNCC[C@H]1NC(=O)C[C@@H](NC(=O)C[C@H](Cc1c[nH]c2ccccc12)NC(=O)[C@@H]1CNCC[C@H]1N)C(C)C	x	-5%	0%	-16%	x
CCN(Cc1ccccc1)C(c1cc2cc(C)ccc2[nH]c1=O)c1nnnn1CCOC (stereo not drawn)	11	-10%	1%	u	9%
SMILES	PNC inhibitor	HPGD block	Luc counter	ALDH1A1 inh	Lamin A splicing
C(=N\n1cnnc1)/c1cccc(Oc2ccccc2)c1	30	-1%	1%	6%	-6%
Nc1c(-c2ccccc2)cnc2cc(-c3ccccc3)nn12	x	x	-20%	-7%	8%[46 µM]
Cn1ccnc1Sc1nc2ccccc2nc1NS(=O)(=O)c1ccccc1	1	22µM*	2%	-3%	-13%
CCN1CCCc2cc(CN(CCN3CCOCC3)C(=S)Nc3ccccc3C)ccc21	x	x	1%	22µM*	u
O=C1c2ccccc2S(=O)(=O)N1CC1CC(c2ccc(Cl)cc2)=NO1 (stereo not drawn)	56	18µM*	-7%	5.6µM*	u
COc1cccc([C@@H]2Oc3ccc(OC)cc3C[C@H]2OC(=O)NCc2ccco2)c1	x	-16%	0%	u	x
CC(=O)c1ccc(N2C(=O)[C@@H]3C(C(=O)CCN4C(=O)c5ccccc5C4=O)=NN[C@@H]3C2=O)cc1	-108*	-23%	-4%	-8%	5%
